Measurements from the OligoGym collection.

Biological target: C14orf149
Test: pooled miR-30 sensor sort-seq; sequence = guide strand
Conditions: shRNA
Further: reference of the scale not given here.

Sequence	sensor-assay potency score (higher = more potent)
TTATAAAGCTTGCTGTACCCGT	0.0873
TAAACTGAGCTTTCACTGCCTC	-0.0059
TCTATTATAAAGCTTGCTGTAC	-0.349

Biological target: C14orf181
Test: as above
Conditions: shRNA

Sequence	sensor-assay potency score (higher = more potent)
TTAGCTTGGAGGTGGTGGTGGG	-0.365
TTCGGTTTTGTGCAAGGGGGAA	-0.823
TTTAGCTTGGAGGTGGTGGTGG	0.0381
TGCACTGCCGCTTCCGACCGGG	-0.747
TAGCTTGGAGGTGGTGGTGGGG	-0.69
AAAGTGAAAGTCTTCGGAGTGA	0.018
TTCGCCTGGAGCGCGTCCCTTC	-1.3
TTCGGAGTGAAGGAGGCGCTGC	-1.09
TAACCCTTCGCTGACCCGGCGT	-0.821
TATTTTAGCTTGGAGGTGGTGG	-0.309
AGGTATTTTAGCTTGGAGGTGG	-1.31
AAAGTCTTCGGAGTGAAGGAGG	-0.89

Biological target: C15orf39
Test: as above
Conditions: shRNA

Sequence	sensor-assay potency score (higher = more potent)
TTGTCCTGACCTTCACTGGTGG	-0.545
TGGAGCTTCTCTTTCCTGCAGC	-0.965
TAGAGAGAGAGGTCATCCCGGG	-0.132
TTTGTCCTGACCTTCACTGGTG	-0.221
ATAGAGAGAGAGGTCATCCCGG	-0.641
ATAAGGAAAACTCAGTGTCTGG	-1.35
TTGTCAATGACAGGCATTGGTG	-1.34
TGGTGCTTCTGTGTCTATCTTT	-0.327
TTCAGCATGCGTGAGGTGCAGC	-0.396
TACACAGTCGCGCCACTGCAGG	-1.54
TACCGGTAGAGTACAAGGGTGG	-0.811

Biological target: C15orf42
Test: as above
Conditions: shRNA

Sequence	sensor-assay potency score (higher = more potent)
TTGATTTACAAGACAATAGGAG	0.136
TTCATCTTCTGTCTCACTGGAG	0.162
TTCTTGATGAGCTATAGTGGAT	-1.03
TTAGTGATCTCTTTGAAGGGGA	0.326
TTTACTCTTACTAACTTCTGAA	0.249
TTCAATTTGTCGAAGATTCTGT	0.525
TTGGTCTGACTTATCTTGCTGG	-0.193
TACAACATGATTTCTCCTGTGG	0.642
TATACTATCCACAACATCTGAG	0.285
TTCAACATCTTTAAGGAACGGC	0.686
TTTAGGAACATTTTAACGGTTG	-0.0807
TAGGTTTAGAACTTCTTAGTGT	0.687
